Experimental data published in PubChem BioAssay (EPA / NIEHS).
“And” between values parts separate entries of the source, which are not always exact repeats. Equal entries are not always repeated. More than one record can exist for a structure, and the calls need not agree. The source made the active and inactive calls. How the source made its calls: active means hit-call score of the fitted dose curve at least 0.9, where 1 is the maximum; inactive means score below 0.9.

Test: BSK_SAg_PBMCCytotoxicity: PBMC Cytotoxicity Assessment in the BioMAP Diversity Plus: SAg Assay (AID 2283093);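 further: fitted both ways against DMSO so a hit may be loss or gain of signal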
Conditions: primary human HUVEC with PBMC
Experimental: BSK_SAg is a cell-based, multiplexed-readout assay that uses umbilical vein endothelium and peripheral blood mononuclear cells, a human vascular primary cell co-culture, with measurements taken at 24 hours after chemical dosing in a 96-well plate.BSK_SAg_PBMCCytotoxicity is an assay component measured in the BSK_SAg assay. It measures Alamar blue related to cell death using Alamar Blue Reduction technology.Data from the assay component BSK_SAg_PBMCCytotoxicity was analyzed into 1 assay endpoint. This assay endpoint, BSK_SAg_PBMCCytotoxicity, was analyzed with bidirectional fitting relative to DMSO as the negative control and baseline of activity. Using a type of viability reporter, gain or loss-of-signal activity can be used to understand changes in the viability. Furthermore, this assay endpoint can be referred to as a secondary readout, because this assay has produced multiple assay endpoints where this one serves a viability function. To generalize the intended target to other relatable targets, this assay endpoint is annotated to the cell cycle intended target family, where the subfamily is cytotoxicity.
The levels of cell surface (or secreted, indicated by the prefix "s") biomarker endpoints were measured by ELISA. Overt cytotoxicity to cells in confluent adherent cultures (all systems other than the BT system) was assessed by measuring total protein levels using sulforhodamine B (SRB) staining in parallel cultures at the time of biomarker measurements, indicated as SRB endpoints. For proliferation assays for adherent cell types, individual cell types are cultured at sub-confluence and relative cell numbers quantified by SRB staining at time points optimized for each system (48 h: 3C and CASM3C systems; 72 h: BT and HDF3CGF systems; 96 h: SAg system). SRB was performed by staining cells with 0.1% SRB after fixation with 10% TCA and reading wells at 560 nm.Viability and proliferation of PBMC (T cells) was quantified by Alamar Blue reduction for the SAg and BT systems. For PBMC viability (referred to as PBMC Cytotoxicity within the assay endpoint names), cells were plated (75,000/well in a 96-well plate) and then chemical samples added for 1 h before addition of activators, SEB and TSST-1 (20 ng/mL final concentration each). Cells were incubated for 90 h. Then, Alamar Blue (20 uL/well) (Invitrogen, Cat DAL1100) was added for 6 h, and the plates were read with a fluorescence microplate reader at 546/580 nm (excitation/emission). For PBMC proliferation, cells were plated and activated as above but incubated for only 16 h prior to addition of Alamar Blue. Plates were read after 6 h.

| SMILES | AC50 | outcome |
| --- | --- | --- |
| C=CCC1=C(C)[C@@H](OC(=O)[C@@H]2[C@@H](C=C(C)C)C2(C)C)CC1=O | 32.4 µM (active) | – |
| CCOC(=O)CC(SP(=S)(OC)OC)C(=O)OCC (stereo not given) | – | inactive |
| COC(=O)c1ccccc1C(=O)OC | – | inactive |
| COC(=O)N(OC)c1ccccc1COc1ccn(-c2ccc(Cl)cc2)n1 | 0.222 µM (active) | – |
| C#CCOS(=O)OC1CCCCC1Oc1ccc(C(C)(C)C)cc1 (stereo not given) | 14.6 µM (active) | – |
| CCCCC(CC)COC(=O)c1ccccc1C(=O)OCC(CC)CCCC (stereo not given) | – | inactive |
| CCCCOC(=O)c1ccccc1C(=O)OCCCC | – | inactive |
| N#Cc1cc(Br)c(O)c(Br)c1 | 14.4 µM (active) | – |
| CNC(=S)S | 14.7 µM (active) | – |
| CCNc1nc(Cl)nc(NC(C)C)n1 | – | inactive |
| C=CC1(C)OC(=O)N(c2cc(Cl)cc(Cl)c2)C1=O (stereo not given) | – | inactive |
| Fc1ccc(Oc2ccnc3cc(Cl)cc(Cl)c23)cc1 | 31.4 µM (active) | – |
| CS/C(C)=N/OC(=O)N(C)SN(C)C(=O)O/N=C(\C)SC | 8.27 µM (active) | – |
| COc1nc(C)nc(NC(=O)NS(=O)(=O)c2ccccc2Cl)n1 | – | inactive |
| O=C(Nc1ccccc1)Nc1ccnc(Cl)c1 | – | inactive |
| CN(C)C(=S)SSC(=S)N(C)C | 3.87 µM (active) | – |
| O=C(O)c1nc(Cl)ccc1Cl | – | inactive |
| Cc1cc(Cl)ccc1OCC(=O)O | – | inactive |
| COC(=O)C(C)Oc1ccc(Oc2ccc(Cl)cc2Cl)cc1 (stereo not given) | – | inactive |
| CCCCNC(=O)OCC#CI | 7.02 µM (active) and 7.09 µM (active) | – |

| SMILES | AC50 | outcome |
| --- | --- | --- |
| C=CCC1=C(C)C(OC(=O)C2C(C=C(C)C)C2(C)C)CC1=O (stereo not given) | 34 µM (active) [middle of 4 runs] | – |
| CO/C=C(/C(=O)OC)c1ccccc1Oc1cc(Oc2ccccc2C#N)ncn1 | 6.9 µM (active) and 5.28 µM (active) and 13 µM (active) | inactive |
| COP(=S)(OC)Oc1nc(Cl)c(Cl)cc1Cl | – | inactive |
| CCCN(CCC)c1c([N+](=O)[O-])cc(S(N)(=O)=O)cc1[N+](=O)[O-] | 30.7 µM (active) [middle of 4 runs] | – |
| Cc1ccc(-c2c(Cl)nc(C#N)n2S(=O)(=O)N(C)C)cc1 | – | inactive |
| CCc1nn(C)c(C(=O)NCc2ccc(C(C)(C)C)cc2)c1Cl | 34.8 µM (active) | – |
| N#CC(CCc1ccc(Cl)cc1)(Cn1cncn1)c1ccccc1 (stereo not given) | – | inactive |
| COc1nc(C)nc(NC(=O)NS(=O)(=O)c2ccccc2CCC(F)(F)F)n1 | – | inactive |
| CCOC(=O)C(Cl)Cc1cc(-n2nc(C)n(C(F)F)c2=O)c(F)cc1Cl (stereo not given) | – | inactive |
| OC(c1ccc(Cl)cc1)(c1cncnc1)c1ccccc1Cl (stereo not given) | 3.45 µM (active) | – |
| COc1ccc(C(c2ccc(OC)cc2)C(Cl)(Cl)Cl)cc1 | 31.5 µM (active) | – |
| CCCCNC(=O)n1c(NC(=O)OC)nc2ccccc21 | – | inactive |
| COC(=O)C=C(C)OP(=O)(OC)OC | – | inactive |
| CCOc1cc(Oc2ccc(C(F)(F)F)cc2Cl)ccc1[N+](=O)[O-] | – | inactive |
| CC(C)C1(C)N=C(c2nc3ccccc3cc2C(=O)O)NC1=O (stereo not given) | – | inactive |
| Cc1c(F)c(F)c(COC(=O)C2C(/C=C(\Cl)C(F)(F)F)C2(C)C)c(F)c1F (stereo not given) | – | inactive |
| O=C(O)COc1nc(Cl)c(Cl)cc1Cl | – | inactive |
| CC(C)Oc1cc(-n2nc(C(C)(C)C)oc2=O)c(Cl)cc1Cl | 34.4 µM (active) | – |
| CC(Oc1ccc(Cl)cc1Cl)C(=O)O (stereo not given) | – | inactive |
